Some test systems named below: SK-MEL-2 melanoma; EKVX NSCLC; SN12C renal; UO-31 renal; TK-10 renal; ACHN renal; CAKI-1 renal; A498 renal; CCRF-CEM leukemia; MOLT-4 leukemia.
What all share (test): NCI-60 one-dose screen, 48 h (100 = growth as untreated, 0 = no growth, -100 = all killed)
What all share (conditions): 10 µM unless noted

Structures are written as SMILES. The panel holds about 83,000 compounds, 20% with a hit somewhere; the sample as a whole holds those more often.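 Cells were grown in 96-well plates and exposed to the test compound at a single concentration for 48 hours; results are reported as percent growth, with values below 10 considered active.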 A number with no mark means an inactive call. The source made the active and inactive calls.

As for `CCCCCC1CCCCN1C(=O)OCCCC` (stereo not given), the growth with SK-MEL-2 melanoma is 102%; in the test with EKVX NSCLC it was 89.1%; with SN12C renal, 73.3%; in the test with UO-31 renal, 84.3%; with TK-10 renal, 95.6%; in the test with ACHN renal, 104%. The growth in the test on CAKI-1 renal is 79.7%; in the test on A498 renal, 88.1%; with CCRF-CEM leukemia, 84.6%; in the test with MOLT-4 leukemia, 99.5%.

Turning to `Cc1ccc(NC(=O)N[C@@H](Cc2cc(F)cc(F)c2)C(=O)N[C@@H]2C(=O)N3CCC[C@H]3C(=O)N3CCOC[C@H]3C(=O)N[C@@H](C)C(=O)N3C[C@H](C)C[C@H]3C(=O)O[C@H]2C)cc1`, the growth is 40.7% with SK-MEL-2 melanoma; 30.6% in the test on EKVX NSCLC; 18.4% in the test on SN12C renal; 28.4% with UO-31 renal; 60.7% in the test on TK-10 renal; 29.7% in the test with ACHN renal. Further, the growth in the test on CAKI-1 renal is 16.5%; in the test on A498 renal it was -3.1% (active); with CCRF-CEM leukemia it was 58.3%; with MOLT-4 leukemia it was 41%.

With `C1=C[C@H]2O[C@@H]1c1ccc3[nH]ccc3c12`, the growth with SK-MEL-2 melanoma was 95.7%; with EKVX NSCLC, 105%; with SN12C renal it was 102%; with UO-31 renal, 98.3%; with TK-10 renal, 105%; in the test with ACHN renal, 107%. The growth in the test on CAKI-1 renal was 89.6%; in the test with A498 renal it was 98.6%; with CCRF-CEM leukemia it was 90.7%; with MOLT-4 leukemia, 56%.

For the compound `O=c1cc(-c2ccccc2)oc2c(O)c(O)ccc12`, the growth in the test with SK-MEL-2 melanoma is 85.4%; in the test with EKVX NSCLC, 90%; in the test on SN12C renal it was 68.7%; with UO-31 renal, 36.2%; in the test with TK-10 renal it was 75.2%; in the test with ACHN renal, 40.1%. For the same compound, the growth is 37.4% in the test with CAKI-1 renal, 73.1% with A498 renal, 41.6% in the test on CCRF-CEM leukemia and 55.9% in the test with MOLT-4 leukemia.

As for `Fc1ccc(NC(=S)c2ccccc2)cc1`, the growth with SK-MEL-2 melanoma is 98.3%; in the test with EKVX NSCLC it was 97.5%; in the test on SN12C renal, 103%; in the test with UO-31 renal, 88.9%; in the test with TK-10 renal, 94.5%; with ACHN renal it was 102%. Also, the growth with CAKI-1 renal was 89.8%; in the test with A498 renal, 72.8%; with CCRF-CEM leukemia it was 94.6%; in the test on MOLT-4 leukemia it was 99.9%.

Turning to `CC(C)(C)c1cc(C(=O)Nc2ccccc2C(=O)NCCN)cc(C(C)(C)C)c1`, the growth is 20.3% in the test on SK-MEL-2 melanoma; 17.8% with EKVX NSCLC; -30.8% (active) with SN12C renal; 27.9% in the test with UO-31 renal; 75.5% in the test on TK-10 renal; -90.3% (active) in the test on ACHN renal. The growth in the test with CAKI-1 renal was 45.4%; with A498 renal, -11.6% (active); with CCRF-CEM leukemia, -8.48% (active); in the test on MOLT-4 leukemia, 20.6%.

As for `CCOC(=O)c1ccc2nc(-c3c(C)nn(-c4ccccc4)c3N3CCOCC3)[nH]c2c1`, the growth with SK-MEL-2 melanoma was 110%; in the test with EKVX NSCLC, 87.5%; with SN12C renal it was 90.9%; in the test with UO-31 renal, 69.1%; in the test on TK-10 renal it was 147%; with ACHN renal, 86.2%. The growth in the test on CAKI-1 renal is 78.6%; in the test on A498 renal it was 70.4%; in the test with CCRF-CEM leukemia, 88.8%; in the test on MOLT-4 leukemia, 84.4%.

Regarding `NC1=NC(=O)NC1(c1ccccc1)c1ccccc1`, the growth in the test on SK-MEL-2 melanoma was 68.2%; in the test on EKVX NSCLC, 111%; in the test with SN12C renal, 88.1%; in the test with UO-31 renal, 96.3%; in the test on TK-10 renal, 92%; in the test on ACHN renal, 95.8%. In addition, the growth in the test with CAKI-1 renal was 94.6%; in the test on A498 renal it was 87.6%; in the test with CCRF-CEM leukemia, 86.2%; in the test on MOLT-4 leukemia it was 87.6%.

Take `CCOc1cc(/C=N\NC(=O)N/N=C/c2ccc(O)c(OCC)c2)ccc1O`: the growth with SK-MEL-2 melanoma was 49.8%; in the test on EKVX NSCLC it was 60.6%; in the test with SN12C renal, 51.3%; in the test on UO-31 renal, 59.1%; in the test on TK-10 renal, 34.3%; in the test with ACHN renal, 45.6%. In addition, the growth in the test with CAKI-1 renal is 37.9%; in the test on A498 renal, 72.6%; in the test with CCRF-CEM leukemia, 16.5%; in the test with MOLT-4 leukemia, 31.1%.

As for `Cc1ccc(-n2nc3n(/c2=N\C(=O)NS(=O)(=O)c2ccc(C)cc2)CCN3C2=NCCN2)cc1`, the growth is 109% in the test with SK-MEL-2 melanoma; 99.5% in the test on EKVX NSCLC; 97% in the test on SN12C renal; 84.1% in the test with UO-31 renal; 101% in the test with TK-10 renal; 94.5% in the test on ACHN renal. In addition, the growth with CAKI-1 renal was 90%; in the test with A498 renal, 93.5%; with CCRF-CEM leukemia it was 107%; in the test on MOLT-4 leukemia, 112%.

In the case of `COC(=O)[C@]12CCC(C)(C)C[C@H]1C1=CC[C@@H]3[C@@]4(C)C/C(=C/c5cccnc5)C(=O)C(C)(C)[C@@H]4CC[C@@]3(C)[C@]1(C)CC2`, the growth is -70.3% [100 µM] (active) in the test on SK-MEL-2 melanoma; -44.8% [100 µM] (active) with EKVX NSCLC; -51.4% [100 µM] (active) with SN12C renal; -81.6% [100 µM] (active) in the test on UO-31 renal; -35.9% [100 µM] (active) in the test on TK-10 renal; -61.1% [100 µM] (active) in the test with ACHN renal. Moreover, the growth was -15.4% [100 µM] (active) in the test on CAKI-1 renal, -69.8% [100 µM] (active) in the test on A498 renal, 2.85% [100 µM] (active) in the test on CCRF-CEM leukemia and -14% [100 µM] (active) with MOLT-4 leukemia.

With `CCCCCCCCCCCCCC[n+]1cccc(C(N)=O)c1`, the growth in the test with SK-MEL-2 melanoma is -12.1% (active); in the test on EKVX NSCLC, -16.2% (active); in the test with SN12C renal, 1.56% (active); with UO-31 renal it was 62%; with TK-10 renal, 24%; in the test on ACHN renal, 35.4%. In addition, the growth in the test on CAKI-1 renal is 15.5%; in the test with A498 renal, 61.1%; in the test on CCRF-CEM leukemia it was -18.8% (active); with MOLT-4 leukemia, -31% (active).

With `Cc1cccc(C[C@H](NC(=O)Nc2ccc(Cl)cc2F)C(=O)N[C@@H]2C(=O)N3C[C@H](O)C[C@H]3C(=O)N3CCN(C)C[C@H]3C(=O)N[C@@H](C)C(=O)N3C[C@H](C)C[C@H]3C(=O)O[C@H]2C)c1`, the growth is 34.4% in the test with SK-MEL-2 melanoma; 71.4% in the test with EKVX NSCLC; 20.5% with SN12C renal; 83.6% with UO-31 renal; 81.4% in the test with TK-10 renal; 102% in the test with ACHN renal. The growth is 59.1% with CAKI-1 renal, 23.7% with A498 renal, 57.2% in the test with CCRF-CEM leukemia and 43.4% with MOLT-4 leukemia.

The record behind these values is PubChem BioAssay (NCI).
